Data as given in PubChem BioAssay (EPA / NIEHS).
Calls of active or inactive are those of the source. The calls were made as follows: active = hit-call score of the fitted dose curve at least 0.9, where 1 is the maximum; inactive = score below 0.9.

Columns and labels:
Details in all cases: mRNA level, 48 h; actives raise or lower the signal
[1] = read-out: 3-Hydroxy-3-Methylglutaryl-CoA Synthase 2 (HMGCS2), HMGCS2 (gene 3158); assay: LTEA_HepaRG_HMGCS2: Life Technologies and Expression Analysis (LTEA) Assay for 3-Hydroxy-3-Methylglutaryl-CoA Synthase 2 (HMGCS2) using HepaRG (AID 2283504)
Outline: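 qRT-PCR read-out of HMGCS2 transcript, normalised to three housekeeping genes, in HepaRG cells after 48 h chemical exposure. Eight-point curves from 100 uM, half-log dilutions, 0.5% DMSO vehicle; gain or loss fitted relative to DMSO baseline.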

[2] = read-out: HGF (gene 3082); assay: LTEA_HepaRG_HGF: Life Technologies and Expression Analysis (LTEA) Assay for Hepatocyte Growth Facto (HGF) using HepaRG (AID 2283505)
Outline: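 HepaRG, 48 h dosing, 8-pt half-log series from 100 uM in 0.5% DMSO, duplicates. Readout: TaqMan qRT-PCR of HGF mRNA, housekeeping-normalized; bidirectional curve fit vs DMSO baseline.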

[3] = read-out: Intercellular Adhesion Molecule 1 (ICAM1), ICAM1 (gene 3383); assay: LTEA_HepaRG_ICAM1: Life Technologies and Expression Analysis (LTEA) Assay for Intercellular Adhesion Molecule 1 (ICAM1) using HepaRG (AID 2283507)
Outline: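 HepaRG, 48 h exposure, 8-pt half-log series from 100 uM, 0.5% DMSO vehicle, duplicates. Readout: TaqMan qRT-PCR mRNA, housekeeping-normalized (ACTB/GAPDH/POLR2A). Bidirectional curve fit vs DMSO baseline.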

[4] = read-out: Insulin-like growth factor-binding protein 1 (IGFBP1), IGFBP1 (gene 3484); assay: LTEA_HepaRG_IGFBP1: Life Technologies and Expression Analysis (LTEA) Assay for Insulin-like growth factor-binding protein 1 (IGFBP1) using HepaRG (AID 2283508)
Outline: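 qRT-PCR mRNA read-out (TaqMan, Fluidigm array), normalised to three housekeeping genes; HepaRG cells, 48 h exposure, 8-pt half-log series from 100 uM, 0.5% DMSO vehicle; bidirectional curve fit vs DMSO baseline.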

[5] = read-out: Interleukin 6 (IL6), IL6 (gene 3569); assay: LTEA_HepaRG_IL6: Life Technologies and Expression Analysis (LTEA) Assay for Interleukin 6 (IL6) using HepaRG (AID 2283509)
Outline: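 qRT-PCR read-out of IL6 transcript, normalized to three housekeeping genes, after 48 h chemical exposure of HepaRG cells; 8-point half-log series, top 100 uM, 0.5% DMSO vehicle. Bidirectional curve fitting against DMSO baseline.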

[6] = read-out: Interleukin 6 Receptor (IL6R), IL6R (gene 3570); assay: LTEA_HepaRG_IL6R: Life Technologies and Expression Analysis (LTEA) Assay for Interleukin 6 Receptor (IL6R) using HepaRG (AID 2283510)
Outline: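 HepaRG, 48 h exposure, 8-pt half-log series, top 100 uM, 0.5% DMSO vehicle, duplicates. Read-out: TaqMan qRT-PCR of IL6R transcript, housekeeping-gene normalized. Gain or loss fitted relative to DMSO baseline.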

[7] = read-out: Potassium channel subfamily K member 1 (KCNK1), KCNK1 (gene 3775); assay: LTEA_HepaRG_KCNK1: Life Technologies and Expression Analysis (LTEA) Assay for Potassium channel subfamily K member 1 (KCNK1) using HepaRG (AID 2283511)
Outline: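 HepaRG, 48 h exposure, 8-pt half-log series top 100 uM, 0.5% DMSO vehicle, duplicates. Readout: KCNK1 transcript by qRT-PCR (Fluidigm array), housekeeping-normalized; bidirectional curve fit relative to DMSO baseline.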

[8] = read-out: Keratin 19 (KRT19), KRT19 (gene 3880); assay: LTEA_HepaRG_KRT19: Life Technologies and Expression Analysis (LTEA) Assay for Keratin 19 (KRT19) using HepaRG (AID 2283512)
Outline: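 HepaRG, 48 h chemical exposure, 8-pt half-log CRC from 100 uM, 0.5% DMSO vehicle, duplicates. Readout: TaqMan qRT-PCR of KRT19 mRNA, housekeeping-normalized (ACTB/GAPDH/POLR2A). Bidirectional fit vs DMSO baseline.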

[9] = read-out: JUN Transcription Factor, JUN (gene 3725); assay: LTEA_HepaRG_JUN: Life Technologies and Expression Analysis (LTEA) Assay for JUN Transcription Factor using HepaRG (AID 2283513)
Outline: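 HepaRG, 48 h exposure, 8-pt half-log series top 100 uM, 0.5% DMSO, duplicate. JUN mRNA by qRT-PCR (Fluidigm), housekeeping-normalized (ACTB/GAPDH/POLR2A); bidirectional curve fit vs DMSO baseline.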

[10] = read-out: Lipase C (LIPC), LIPC (gene 3990); assay: LTEA_HepaRG_LIPC: Life Technologies and Expression Analysis (LTEA) Assay for Lipase C (LIPC) using HepaRG (AID 2283514)
Outline: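 HepaRG, 48 h exposure, 8-pt half-log series from 100 uM in 0.5% DMSO, duplicates. Readout: LIPC mRNA by Fluidigm qRT-PCR, housekeeping-normalized (ACTB/GAPDH/POLR2A). Gain or loss fitted bidirectionally against DMSO baseline.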

[11] = read-out: matrix metalloproteinase-10 (MMP10), MMP10 (gene 4319); assay: LTEA_HepaRG_MMP10: Life Technologies and Expression Analysis (LTEA) Assay for matrix metalloproteinase-10 (MMP10) using HepaRG (AID 2283517)
Outline: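 Transcript levels come from Fluidigm qRT-PCR normalized to three housekeeping genes, with curves fitted bidirectionally against 0.5% DMSO. Human HepaRG cells were dosed for 48 hours at concentrations up to 100 uM.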

[12] = read-out: MYC, MYC (gene 4609); assay: LTEA_HepaRG_MYC: Life Technologies and Expression Analysis (LTEA) Assay for MYC using HepaRG (AID 2283518)
Outline: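 qRT-PCR read-out of MYC transcript (Fluidigm TaqMan, housekeeping-normalized) after 48 h chemical exposure of HepaRG cells; eight concentrations, top 100 uM, half-log steps. Bidirectional curve fitting against 0.5% DMSO vehicle baseline.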

[13] = read-out: matrix metalloproteinase-3 (MMP3), MMP3 (gene 4314); assay: LTEA_HepaRG_MMP3: Life Technologies and Expression Analysis (LTEA) Assay for matrix metalloproteinase-3 (MMP3) using HepaRG (AID 2283519)
Outline: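 qRT-PCR read-out of MMP3 mRNA (normalised to three housekeeping genes) in HepaRG liver cells after 48 h chemical exposure; 8-point half-log series, top 100 uM, 0.5% DMSO vehicle. Bidirectional curve fitting against DMSO baseline.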

[14] = read-out: Paternally Expressed 10 (PEG10), PEG10 (gene 23089); assay: LTEA_HepaRG_PEG10: Life Technologies and Expression Analysis (LTEA) Assay for Paternally Expressed 10 (PEG10) using HepaRG (AID 2283520);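 as to AC50: PEG10 transcript by qRT-PCR normalised to ACTB GAPDH and POLR2A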
Outline: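 qRT-PCR read-out: PEG10 mRNA normalised to three housekeeping genes, fitted bidirectionally against 0.5% DMSO vehicle. HepaRG cells received test chemicals for 48 h in serum-free induction medium, 8 points, top 100 uM, half-log steps.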

[15] = read-out: Nuclear factor NF-kappa-B p105 subunit (Homo sapiens) (UniProt P19838); assay: LTEA_HepaRG_NFKB1: Life Technologies and Expression Analysis (LTEA) Assay for Nuclear Factor Kappa B Subunit 1 (NFKB1) using HepaRG (AID 2283521)
Outline: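 Differentiated human HepaRG cells were exposed for 48 h in serum-free induction medium to eight concentrations (top 100 uM, half-log steps, 0.5% DMSO), in duplicate. NFKB1 mRNA was measured by TaqMan qRT-PCR, normalized to ACTB/GAPDH/POLR2A, and fitted bidirectionally against DMSO.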

[16] = read-out: Protein phosphatase 2A (PPP2R4), PTPA (gene 5524); assay: LTEA_HepaRG_PPP2R4: Life Technologies and Expression Analysis (LTEA) Assay for Protein phosphatase 2A (PPP2R4) using HepaRG (AID 2283522)
Outline: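 HepaRG, 48 h exposure, 8-pt half-log series from 100 uM, 0.5% DMSO vehicle, duplicates. Readout: PPP2R4 mRNA, Fluidigm qRT-PCR, housekeeping-normalized. Bidirectional curve fit vs DMSO baseline.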

[17] = read-out: Phosphatase and tensin (PTEN), PTEN (gene 5728); assay: LTEA_HepaRG_PTEN: Life Technologies and Expression Analysis (LTEA) Assay for Phosphatase and tensin (PTEN) using HepaRG (AID 2283523)
Outline: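 HepaRG, 48 h exposure, 8-pt half-log series from 100 uM top, 0.5% DMSO vehicle, duplicates. Readout: Fluidigm qRT-PCR of PTEN transcript; housekeeping normalization (ACTB, GAPDH, POLR2A). Gain or loss fitted relative to DMSO baseline.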

[18] = read-out: solute carrier (SLC22A1), SLC22A1 (gene 6580); assay: LTEA_HepaRG_SLC22A1: Life Technologies and Expression Analysis (LTEA) Assay for solute carrier (SLC22A1) using HepaRG (AID 2283524)
Outline: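 qRT-PCR readout (TaqMan, Fluidigm arrays) of SLC22A1 transcript, normalized to three housekeeping genes; bidirectional curve fit relative to 0.5% DMSO vehicle. Differentiated human HepaRG cells, 48 h chemical exposure, top concentration 100 uM, half-log steps, eight points.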

[19] = read-out: NAD(P)H dehydrogenase [quinone] 1 (NQO1), NQO1 (gene 1728); assay: LTEA_HepaRG_NQO1: Life Technologies and Expression Analysis (LTEA) Assay for NAD(P)H dehydrogenase [quinone] 1 (NQO1) using HepaRG (AID 2283526)
Outline: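 qRT-PCR read-out (Fluidigm TaqMan), normalized to three housekeeping genes, after 48 h chemical exposure of HepaRG cells. Concentrations: eight points, top 100 uM, half-log steps, 0.5% DMSO vehicle. Gain or loss of signal fitted relative to DMSO.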

[20] = read-out: succinate dehydrogenase complex iron sulfur subunit B (SDHB), SDHB (gene 6390); assay: LTEA_HepaRG_SDHB: Life Technologies and Expression Analysis (LTEA) Assay for succinate dehydrogenase complex iron sulfur subunit B (SDHB) using HepaRG (AID 2283528)
Outline: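 HepaRG, 48 h exposure, 8-pt half-log series from 100 uM in 0.5% DMSO, duplicates. Readout: SDHB mRNA by Fluidigm qRT-PCR vs housekeeping genes; bidirectional fit relative to DMSO.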

Measured: AC50

Chain of Nuclear factor NF-kappa-B p105 subunit (Homo sapiens) (P19838 whole entry, looked up): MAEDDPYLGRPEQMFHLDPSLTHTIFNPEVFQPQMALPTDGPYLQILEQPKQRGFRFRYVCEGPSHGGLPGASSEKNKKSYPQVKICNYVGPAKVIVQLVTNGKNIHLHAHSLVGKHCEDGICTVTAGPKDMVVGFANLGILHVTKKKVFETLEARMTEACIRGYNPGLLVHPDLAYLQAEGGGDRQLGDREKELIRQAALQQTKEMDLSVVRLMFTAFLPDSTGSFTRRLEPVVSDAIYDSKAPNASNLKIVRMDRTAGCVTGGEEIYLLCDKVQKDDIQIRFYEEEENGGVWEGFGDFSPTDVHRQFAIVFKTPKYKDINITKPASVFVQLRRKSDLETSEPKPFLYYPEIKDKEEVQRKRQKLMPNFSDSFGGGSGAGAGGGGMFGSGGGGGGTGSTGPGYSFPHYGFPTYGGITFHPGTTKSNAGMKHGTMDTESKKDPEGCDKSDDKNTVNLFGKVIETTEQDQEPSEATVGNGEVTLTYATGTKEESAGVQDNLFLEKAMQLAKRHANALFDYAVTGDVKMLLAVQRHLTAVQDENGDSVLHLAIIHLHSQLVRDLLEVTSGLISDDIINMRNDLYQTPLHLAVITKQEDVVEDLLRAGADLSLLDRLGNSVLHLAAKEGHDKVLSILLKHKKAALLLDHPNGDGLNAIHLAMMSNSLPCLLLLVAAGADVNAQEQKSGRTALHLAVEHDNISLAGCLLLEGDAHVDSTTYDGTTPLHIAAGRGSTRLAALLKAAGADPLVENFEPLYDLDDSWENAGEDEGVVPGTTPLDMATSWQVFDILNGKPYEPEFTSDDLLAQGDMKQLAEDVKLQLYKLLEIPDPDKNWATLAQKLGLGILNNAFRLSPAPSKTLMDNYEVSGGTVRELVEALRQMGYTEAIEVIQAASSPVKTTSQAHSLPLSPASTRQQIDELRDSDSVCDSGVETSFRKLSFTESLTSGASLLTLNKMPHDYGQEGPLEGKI

C=C(C)C(=O)[O][Sn]([CH2]CCC)([CH2]CCC)[CH2]CCC
active: [1] 2.69 µM | [2] 72 µM | [3] 2.12 µM | [4] 2.66 µM | [5] 3.28 µM | [9] 6.54 µM | [10] 2.37 µM | [12] 2.77 µM | [15] 94.9 µM | [17] 15.8 µM | [18] 2.7 µM | [19] 9.2 µM | [20] 94.1 µM
inactive: [6] | [7] | [8] | [11] | [13] | [14] | [16]

CC(C)(C)c1cc(O)ccc1O
not listed: [7]
inactive: all other assays above

ClCC(Cl)CCl
not listed: [15] | [19]
inactive: all other assays above

CC(=O)[O][Hg][c]1ccccc1
active: [1] 23.3 µM | [2] 2.1 µM | [3] 0.558 µM | [4] 4.6 µM | [5] 16 µM | [6] 20.6 µM | [8] 4.54 µM | [9] 12.7 µM | [11] 15.8 µM | [12] 24.2 µM | [13] 50 µM | [14] 50 µM | [15] 23.2 µM | [16] 28 µM | [17] 69.5 µM | [18] 2.33 µM | [19] 12.3 µM | [20] 26.2 µM
inactive: [7] | [10]

O=C(Nc1ccc2[nH]ccc2c1)c1cc2cc(F)ccc2n1Cc1cccc(F)c1
inactive: [2] | [7] | [13] | [15] | [16] | [17] | [19] | [20]
active: [1] 30.2 µM | [3] 12.6 µM | [4] 27.2 µM | [5] 50 µM | [6] 89.5 µM | [8] 50 µM | [9] 50 µM | [10] 59.7 µM | [11] 29 µM | [12] 15.7 µM | [14] 50 µM | [18] 39.5 µM

CCCCCCCCc1ccc(O)cc1
active: [1] 64.6 µM
inactive: all other assays above

C[C@]12CCC(=O)C[C@@H]1CC[C@@H]1[C@@H]2CC[C@]2(C)[C@@H](O)CC[C@@H]12
active: [14] 50 µM
inactive: all other assays above

C=CC(=O)OCCCCCC(C)C
inactive: all assays above
